Assay results as given in PubChem BioAssay AID588726 (The Scripps Research Institute Molecular Screening Center, 2011).
Where “and” joins values, the source holds several entries; their conditions need not be identical. Identical values can stand only once. Screen size: about 360,000 compounds; about 8,200 (2.3%) were called active. Rule as the data show it: active = inhibition above about 27%; inactive = the rest. What follows is part of a selection rich in actives, with near analogues and random picks from the rest.

target: Fructose-bisphosphate aldolase (Mycobacterium tuberculosis (strain ATCC 25618 / H37Rv)) (UniProt P9WQA3); test: Mtb FBA enzyme inhibitors, primary screen, biochemical, fluorescence, strain H37Rv (AID 588726);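 also: 0% = vehicle and 100% = reference inhibitor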; conditions: purified M. tuberculosis FBA, fluorescence read-out, at 1 µM, hits give high values
Sequence (P9WQA3 whole entry, looked up): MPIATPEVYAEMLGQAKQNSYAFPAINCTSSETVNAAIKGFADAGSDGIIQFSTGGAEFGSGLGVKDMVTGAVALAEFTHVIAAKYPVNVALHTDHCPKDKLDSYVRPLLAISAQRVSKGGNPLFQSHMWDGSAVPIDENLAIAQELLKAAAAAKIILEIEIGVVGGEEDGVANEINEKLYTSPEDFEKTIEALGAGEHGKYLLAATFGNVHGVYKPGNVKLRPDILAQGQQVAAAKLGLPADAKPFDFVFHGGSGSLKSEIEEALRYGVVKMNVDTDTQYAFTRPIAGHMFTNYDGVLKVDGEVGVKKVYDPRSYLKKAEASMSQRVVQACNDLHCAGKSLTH

Structure (SMILES)	inhibition
Clc1cccc(-c2nc3nc4ccccc4nc3n2Cc2ccco2)c1	17.8% (inactive)
O=C(Nc1ccccc1Cl)/C(Cl)=C(\Cl)S(=O)c1ccccc1 (centres undefined)	-3.21% (inactive)
CN(CCc1ccccn1)C(=O)c1ccc(OC2CCN(Cc3ccccn3)CC2)cc1	3.08% (inactive)
CCS(=O)(=O)Nc1ccc(C2=NN(S(=O)(=O)c3ccc(F)cc3)C(c3ccco3)C2)cc1 (centres undefined)	-0.61% (inactive)
NS(=O)(=O)c1cc2c(cc1Cl)NC(C(Cl)Cl)NS2(=O)=O (centres undefined)	2.88% (inactive)
COC(=O)CN1C(=O)[C@H]2[C@@H](/C=C/c3ccccc3)N3C(=O)CN(CC4CC4)C(=O)[C@@]3(Cc3ccccc3)[C@H]2C1=O	5.08% (inactive)
CCc1cc(=O)oc2cc(C)cc(OCC(=O)N3CCC[C@@H]3C(=O)O)c12	106% (active)
CC(C)c1ccc(C(=O)OC2CCOC2=O)cc1 (centres undefined)	-2.02% (inactive)
CC1CCCCC1NC(=O)CO/N=C/c1ccc(OC(F)F)cc1 (centres undefined)	-0.83% (inactive)
O=C1NC(c2cccc(Cl)c2)Nc2ccccc21 (centres undefined)	30.3% (active)
CCN(CC(=O)Nc1cc(Cl)ccc1C)C(=O)CSCc1ccc(C)cc1	2.85% (inactive)
CC(=O)Nc1ccc2nc(NC(=O)CS(=O)(=O)c3ccc(F)cc3)sc2c1	1.63% (inactive)
O=C(CSc1ncccn1)N1CCCC1	1.75% (inactive)
CC1COC2C(O1)N(S(C)(=O)=O)CCN2S(C)(=O)=O (centres undefined)	-0.44% (inactive)
Cc1ccc(OCC(=O)c2cc(C)n(Cc3ccco3)c2C)c([N+](=O)[O-])n1	-5.32% (inactive)
N#Cc1nc(COc2ccc(Cl)cc2)oc1N1CCCC1	-2.71% (inactive)
C=CCn1c(P(C)(=O)O)nc2ccccc21	1.11% (inactive) and 4.28% (inactive)
CCOC(=O)C1CCCN(C(=O)CSc2nnc3nc(C)cc(C)n23)C1 (centres undefined)	7.69% (inactive)
C=CCNc1nc(N)c(C(=C(C#N)C#N)c2ccccc2)s1	135% (active)
Cc1nc(=O)c(-c2ccccc2)c(C)n1-c1ccc(Br)cc1	2.14% (inactive)
CC(C)c1cc(C(=O)N(C)C2CCCN(Cc3ccccc3F)C2)n(C)n1 (centres undefined)	2.62% (inactive)
CN(C)c1ccnc(Nc2ccc(F)cc2)c1C#N	-3.67% (inactive)

Structure (SMILES)	inhibition
Cc1cc(C(=O)OCC(=O)Nc2nccs2)c2ccccc2n1	-2.68% (inactive)
CC(=O)c1cccc(-n2nnnc2SCC(=O)NNC(=O)C2CCCCC2)c1	3.69% (inactive)
C/C(N)=C(/C#N)C(=O)COC(=O)c1cc(-c2ccc(C)cc2)nc2ccccc12	0.39% (inactive)
Cc1ccc(OCC(=O)NC(C)c2ccccc2)c([N+](=O)[O-])n1 (centres undefined)	-3.72% (inactive)
Cc1ccc(C(C(=O)NC2CCCCC2)N(C(=O)c2csnn2)C2CC2)o1 (centres undefined)	1.93% (inactive)
Cc1cc(=O)oc2c(C)c(OCC(=O)NCCN3CCOCC3)ccc12	16% (inactive)
CC(C)(C)C(=O)CN1C2=NCCN2c2ccccc21	-3.57% (inactive)
CCCCCCN1C[C@H](O)[C@@H](n2cc(C3CC3)nn2)C[C@@H]1c1ccc(Cl)cc1	0.57% (inactive)
Cc1ccc(C(=O)OCC(=O)Nc2ccc(Cl)cn2)cc1S(=O)(=O)N1CCOCC1	-2.24% (inactive)
COc1cc2nc(N3CCN(C(=O)[C@@H]4CCCO4)CC3)nc(N)c2cc1OC	95.4% (active)
COc1ccc(C(F)(F)F)cc1N/C=C\c1nnnn1-c1ccc(C)cc1	1.79% (inactive)
COc1ccccc1CNC(=O)C1CCN(c2nc3ccccc3o2)CC1	0.23% (inactive)
CC1(C)C(=O)CCC2(C)C1=CCC1C2C(=O)CC2(C)C1CCC2(O)C(=O)CO (centres undefined)	1.52% (inactive)
CC(CO)NCC12CC3CC(CC(C3)C1)C2 (centres undefined)	-1.08% (inactive)
CCCCNCc1ccc(SC)cc1	-1.81% (inactive)
O=C(CSc1ncnc2c1oc1ccccc12)NC1CCCC1	-1.09% (inactive)
Cc1c(C)c2ccc(OCC(=O)N3CCN(c4cccc(Cl)c4)CC3)cc2oc1=O	6.95% (inactive)
CCCc1c(C)nc2scc(-c3ccc(Cl)cc3)n2c1=O	0.91% (inactive)
CSc1ncnc2c1ncn2CC(=O)C1CCC2C3CCC4=CC(=O)CCC4(C)C3CCC12C (centres undefined)	-0.85% (inactive)
O=[N+]([O-])c1cccc(/C=N/Nc2ncc(Br)cn2)c1	144% (active)
CCn1c(CSc2nc(C)cc(C)n2)nnc1SCC(N)=O	-3.73% (inactive)
COc1ccc(-c2nc3cnccn3c2NC2CCCCC2)cc1-c1cccc(Cl)c1	24.3% (inactive)

Structure (SMILES)	inhibition
CN=C1C=C/C(=N/N=c2\ccn(O)cc2C)C=C1C	-28.4% (inactive)
CCOc1ccc(OCC)c(-c2c(=O)n(OCc3ccc(Cl)cc3)c3ccccc3[n+]2[O-])c1	-1.68% (inactive)
CCCCNC(=O)c1ccccc1NC(=O)C1=C(C)OCCS1	1.28% (inactive)
COC(=O)c1cc(C(=O)NC(C)C2CC3CCC2C3)cc([N+](=O)[O-])c1 (centres undefined)	6.2% (inactive)
Cc1oc2c(C)c3oc(=O)c(CC(=O)N[C@@H](CC(C)C)C(=O)N[C@@H](Cc4ccccc4)C(=O)O)c(C)c3cc2c1C	14.5% (inactive)
CCc1ccc(NC(=O)CCNS(=O)(=O)c2cccs2)cc1	-1.53% (inactive)
COCC(C)OC(=O)c1c(N)n(CCCN2CCOCC2)c2nc3ccccc3nc12 (centres undefined)	104% (active)
CC(=O)c1cc2c(cc1NC(=O)CN1CCCCCC1)OCO2	0.04% (inactive)
S=C(NC1CCCCC1)NN1CCOCC1	-5.42% (inactive)
c1ccc2c(NC3C4CC5CC(C4)CC3C5)nc(N3CCOCC3)nc2c1 (centres undefined)	37.7% (active)
O=C(NCc1ccccc1)c1onc(CSc2nc3ccccc3[nH]2)c1C(=O)NCc1ccccc1	27.9% (active)
Cc1ccc(S(=O)(=O)c2nc(NCCCn3ccnc3)sc2Cl)cc1	0.32% (inactive)
CCCCc1cc(=O)oc2c(C)c(OCC(=O)N3CCC(C(N)=O)CC3)ccc12	13.9% (inactive)
Cc1ccc(-c2ccnc3nc(Sc4ncc(C(F)(F)F)cc4Cl)nn23)cc1	25.2% (inactive)
Cn1c(=O)c(Sc2ccc(Cl)cc2)c(O)c2ccccc21	2% (inactive)
COc1ccc(CCNC(=O)c2ccc(NC(=O)CC3SC(N4CCCCC4)=NC3=O)cc2)cc1OC (centres undefined)	1.72% (inactive)
Cc1cc(C)nc(SCc2cn3c(C)cc(C)nc3n2)n1	78.2% (active)
CCc1c(C)c2ccc(OC3CCCCC3=O)cc2oc1=O (centres undefined)	90.5% (active)
CC1CCN(C(=O)Cn2nnnc2CN2CCOCC2)CC1	-0.01% (inactive)
CCN1CCN(C(=O)c2cc3cc4ccc(OC)cc4nc3s2)CC1	43.9% (active)
